According to PubChem BioAssay (NCI):
This is part of a sample that, as a whole, favours compounds with a hit. Of some 79,000 tested, about 15% had one in any assay. Active and inactive are the calls of the source. Cut-off read from the data, not from the text of the source: active = growth inhibition above about 70%; inactive = the rest.

Columns and labels:
[1] = NCI Yeast Anticancer Drug Screen. Data for the rad50 strain (AID 155);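 note: 0% = growth of vehicle-only cultures of the same strain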; conditions: S. cerevisiae rad50 strain growth inhibition; at 50.0 µM; hits give high values
Summary of the method: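 Relative growth inhibition (compound vs vehicle) was measured in yeast with a defined repair-gene alteration.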

[2] = NCI Yeast Anticancer Drug Screen. Data for the mec2-1 strain (AID 157); conditions: S. cerevisiae mec2-1 strain, at 50.0 µM, hits give high values
Summary of the method: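 Using mec2-1 yeast: add compound, measure growth, express inhibition versus vehicle-treated cultures.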

[3] = NCI Yeast Anticancer Drug Screen. Data for the sgs1 mgt1 strain (AID 161);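 note: 0% = growth of cultures given vehicle only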; conditions: S. cerevisiae sgs1 mgt1 strain, at 50.0 µM, hits give high values
Summary of the method: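 Percent growth inhibition was derived by comparing compound-exposed mutant yeast with vehicle-exposed cultures. The strain carries alterations in DNA damage repair.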

[4] = NCI Yeast Anticancer Drug Screen. Data for the cln2 rad14 strain (AID 165);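 note: 0% = growth equal to vehicle treated cultures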; conditions: S. cerevisiae cln2 rad14 strain, at 50.0 µM, hits give high values
Summary of the method: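 Yeast strain cln2 rad14, bearing defects in cell cycle control and DNA repair, serves as the test system; values reflect growth inhibition compared with vehicle.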

[5] = NCI Yeast Anticancer Drug Screen. Data for the bub3 strain (AID 167); conditions: S. cerevisiae bub3 mutant strain, at 50.0 µM, hits give high values
Summary of the method: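 Screening used yeast with an engineered genetic alteration affecting cell cycle control. Compound-exposed cultures were compared with vehicle cultures, and reduced growth was taken as inhibition.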

[6] = NCI Yeast Anticancer Drug Screen. Data for the mlh1 rad18 strain (AID 175); conditions: S. cerevisiae mlh1 rad18 strain growth inhibition; at 50.0 µM; hits give high values
Summary of the method: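 Steps: expose repair-defective yeast to compound; measure growth; express inhibition against vehicle-treated controls.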

Measured: growth inhibition

NC(=O)N/N=C\c1ccco1
inactive: [1] 26.1% | [2] -9.8% | [3] -13.3% | [4] -11.4% | [5] -14.3% | [6] 13.1%

CCCCCCCO
inactive: [1] -11% | [2] -17.9% | [3] -28.8% | [4] 2.25% | [5] -14.7% | [6] -11.9%

O=c1[nH]c(O)c(/C=C2/C=Nc3ccccc32)[nH]1
inactive: [1] 0.45% | [2] -5.85% | [3] -8.35% | [4] -15.2% | [5] 4.1% | [6] 0.6%

C/C(=C\c1ccc([N+](=O)[O-])cc1)C(=O)O
inactive: [1] 23.6% | [2] 23.1% | [3] 19.2% | [4] 12.2% | [5] 31.4% | [6] 47.5%

CN(C)CCN(Cc1ccccc1)c1ccccc1
inactive: [1] -16.1% | [2] -41.6% | [3] -13.6% | [4] -10.7% | [5] -20.8% | [6] -12%

CC(=O)OCCC(C)CCC=C(C)C (centres undefined)
inactive: [1] 14.7% | [2] 19.1% | [3] -19.9% | [4] -18.1% | [5] -16.9% | [6] 2.4%

OCC1OC(OC2C(O)C(CO)OC2(CO)OC2OC(CO)C(O)C(O)C2O)C(O)C(O)C1O (centres undefined)
inactive: [1] -18.1% | [2] -7.95% | [3] -31.8% | [4] -3.15% | [5] -14.2% | [6] -14.7%

c1ccc(Sc2ccccc2)cc1
inactive: [1] -4.6% | [2] 10.5% | [3] -8.5% | [4] -63.6% | [5] -7.95% | [6] 0.85%

COc1cc(/C=N\Nc2ccccc2)ccc1OC(=O)c1ccccc1
inactive: [1] 25.1% | [2] 8.95% | [3] 41.4% | [4] 23.9% | [5] 11.8% | [6] 17.6%

S=c1nn[nH]c2ccccc12
inactive: [1] 17.4% | [2] 22.6% | [3] 8.6% | [4] 8.1% | [5] 7.8% | [6] 8.25%

O=C(O)C(Cc1ccccc1)C(=O)O
inactive: [1] 5.8% | [2] -7.15% | [3] -27.7% | [4] -33% | [5] -18.4% | [6] -7.2%

Clc1ccc(-c2nnc(-c3cccc4ccccc34)o2)cc1
inactive: [1] -22.9% | [2] -56.9% | [3] -29.4% | [4] 0.15% | [5] -19.6% | [6] -24.6%

Cc1ccc(C(=O)N/N=C/c2ccc3c(c2)OCO3)cc1
inactive: [1] 18.1% | [2] 8.35% | [3] 4.15% | [4] 10.8% | [5] 6.2% | [6] 6.75%

CCC/C=C(\C)C(C)(C#N)C(=O)OCC (centres undefined)
inactive: [1] 3.1% | [2] -8.45% | [3] 10.8% | [4] -1.35% | [5] -17.7% | [6] -29.9%

CC(C)C(C#N)(C(C)C)C(C)C
inactive: [1] 23.3% | [2] 15.4% | [3] 4% | [4] -29.6% | [5] -1.95% | [6] 22.4%

COc1cc(/C=C/C(=O)c2ccccc2)cc(OC)c1OC
inactive: [1] -4.7% | [2] -5.8% | [3] -3% | [4] 34.5% | [5] -18.1% | [6] -2.3%

S=c1[nH]ccn1-c1ccccc1Cl
inactive: [1] -17.8% | [2] -17.2% | [3] -17.6% | [4] -29.1% | [5] -10.4% | [6] -2.1%

CC(=O)c1ccc2c(ccc3ccccc32)c1
inactive: [1] -13.1% | [2] -16.3% | [3] -12.6% | [4] -14.6% | [5] -5.4% | [6] 3.9%

COc1cccc(O)c1O
inactive: [1] 3.45% | [2] 9.4% | [3] 1.2% | [4] 16.9% | [5] 9.95% | [6] 19.4%

COc1cc([C@@H]2c3cc4c(cc3[C@H](O)[C@H]3COC(=O)[C@H]23)OCO4)cc(OC)c1OC
inactive: [1] -4.8% | [2] -8.55% | [3] 9.05% | [4] 5.1% | [5] 3.6% | [6] 9%

CCS(=O)(=O)CCCl
inactive: [1] 12.2% | [2] -5.1% | [3] 2.3% | [4] 5.9% | [5] 0.95% | [6] 5.85%

CCN(CC)CCNc1ccc(CO)c2sc3ccccc3c(=O)c12
inactive: [1] -16.1% | [2] -28.1% | [3] -10.8% | [4] 2.6% | [5] -24.1% | [6] -14.4%

C[C@]12CC[C@@H]3c4ccc(OCC(=O)O)cc4CC[C@H]3[C@@H]1CCC2=O
inactive: [1] 16% | [2] 0.35% | [3] -18.7% | [4] -8% | [5] 5.6% | [6] 2.05%

CC(C)CCCC(=O)O
inactive: [1] -9.7% | [2] -7.5% | [3] -1.25% | [4] 27.8% | [5] -2.95% | [6] -13.8%

COc1ccccc1N1CCN(C(=S)Nc2ccccc2)CC1
inactive: [1] 32.3% | [2] -13.8% | [3] 0.8% | [4] -1.05% | [5] -2.7% | [6] 15.3%

CCOC(=O)C1OC1c1ccccc1 (centres undefined)
inactive: [1] 24.5% | [2] -6.45% | [3] -2.3% | [4] -4.5% | [5] -3.9% | [6] 22.9%

Brc1cnc2ccccc2c1
inactive: [1] 12.8% | [2] 9.05% | [3] 26.7% | [4] -7.65% | [5] -2.55% | [6] 22.2%

O=C(O)CNC(=O)c1ccccc1
inactive: [1] -46% | [2] -4.45% | [3] -25.6% | [4] -50.1% | [5] -25% | [6] -47.6%

c1csc(-c2cc(-c3cc(-c4cccs4)[nH]n3)n[nH]2)c1
inactive: [1] 9.4% | [2] -11.2% | [3] 6.35% | [4] -2.7% | [5] -3.05% | [6] 2.6%

O=C(/C(=N/O)c1ccccc1)c1ccccc1
inactive: [1] 7.4% | [2] -21.6% | [3] 1.35% | [4] -25.5% | [5] 4.85% | [6] 12.2%

CCCCOC(OCCCC)c1ccccc1
inactive: [1] -26.5% | [2] -9.5% | [3] 20.7% | [4] -18.6% | [5] -1.8% | [6] 12.2%

CC1(C(=O)O)NC(C(=O)O)Cc2c1[nH]c1ccccc21 (centres undefined)
inactive: [1] 26.5% | [2] -13.2% | [3] 3.15% | [4] 3.65% | [5] 32.4% | [6] 13.3%

Cc1cc(O)ccc1O
inactive: [1] 31% | [2] 25.1% | [3] 7% | [4] -5.05% | [5] 3.5% | [6] 42.3%

CC1(C(N)=O)CCC(C(=O)O)C1(C)C (centres undefined)
inactive: [1] 10.3% | [2] -3.45% | [3] 14.4% | [4] -29.9% | [5] -3.45% | [6] 8.15%

CC(=O)OCC1OC(OC2=C(CC=C(C)C)C(=O)c3ccccc3C2=O)C(OC(C)=O)C(OC(C)=O)C1OC(C)=O (centres undefined)
inactive: [1] -7.2% | [2] 3.85% | [3] -17.4% | [4] -15% | [5] -12.7% | [6] -6.6%

Cc1cc(/C=C/c2ccc3cc(N(C)C)ccc3[n+]2C)c(C)n1-c1ccccc1
active: [1] 87.2% | [2] 87.2% | [3] 92.8% | [4] 93.2% | [5] 70.8% | [6] 95.8%

O=C(N/N=C\c1cc(Br)cc(Br)c1O)N/N=C/c1cc(Br)cc(Br)c1O
inactive: [1] 41.4% | [2] 10.2% | [3] 43% | [4] 21.9% | [5] 39% | [6] 33.2%

CCOC(=O)Nc1cc2c(c(N)n1)N=C(c1ccccc1)CO2
inactive: [1] 37.5% | [2] 27.7% | [3] 34% | [4] 16.5% | [5] 14.8% | [6] -21.9%

CC(=O)c1c[nH]c2ccccc12
inactive: [1] -6.8% | [2] -9.85% | [3] -19.6% | [4] -53.2% | [5] -2.25% | [6] 9.15%

COc1cc2cc(c1Cl)N(C)C(=O)C[C@H](OC(=O)[C@H](C)N(C)C(C)=O)[C@]1(C)O[C@H]1[C@H](C)[C@@H]1C[C@@](O)(NC(=O)O1)[C@H](OC)C=C/C=C(\C)C2
inactive: [1] 12.1% | [2] -11.4% | [3] 6.55% | [4] 14.1% | [5] 5.9% | [6] 25.3%

OCCN(CCO)C(=S)S
inactive: [1] 2.15% | [2] -5.75% | [3] 1.1% | [4] -1.8% | [5] 4.95% | [6] -0.85%

CCCCNC1(C#N)CCN(Cc2ccccc2)CC1
inactive: [1] -2.25% | [2] -7.95% | [3] -5.9% | [4] 6.75% | [5] -1.25% | [6] -5.7%

COC1=CC(=O)c2nc(Cl)ccc2C1=O
inactive: [1] 29% | [2] 9.95% | [3] 35.2% | [4] -1% | [5] 11.8% | [6] 24.6%

O=C1OC(=O)C2C1C1(Cl)C(Cl)=C(Cl)C2(Cl)C2C(=O)OC(=O)C21 (centres undefined)
inactive: [1] 2.45% | [2] 12.4% | [3] 17.9% | [4] -9.45% | [5] 25.3% | [6] -1.75%
